Laboratory results from PubChem BioAssay (NCI).
Compounds without any hit were thinned out: in the full panel of roughly 83,000, 20% have a hit.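 Note: values are percent growth. 100 is the growth of untreated cells, values between 100 and 0 indicate rising inhibition; between -100 and 0 indicates cell death.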 Values without a mark were called inactive. The source made the active and inactive calls. The calls were made as follows: active = growth percent below 10; inactive = the rest.

Tested on: SK-MEL-5 melanoma
Experiment: NCI-60 one-dose screen, 48 h (100 = growth as untreated, 0 = no growth, -100 = all killed)
Conditions: 10 µM

Compound	growth
COc1ccc(-c2nn(-c3cccc(NC(=O)Nc4cccc(C(F)(F)F)c4)c3)cc2-c2ccncc2)cc1Cl	2.68% (active)
COc1ccc(-c2nn(-c3cccc(NC(=O)c4ccc(Cl)c(Cl)c4)c3)cc2-c2ccncc2)cc1Cl	78.8%
Cc1c(Cl)cccc1NC(=O)c1sc2nc3c(cc2c1N)C(=O)CCC3	9.76% (active)
COc1cc(/C=C/C(=O)c2ccc(Cl)cc2)ccc1OS(=O)(=O)c1ccc(C)cc1	100%
O=C(N/N=C/c1cc2ccccc2c2ccccc12)c1cc(O)c(O)c(O)c1	52.9%
COc1ccc(-c2nn(-c3cccc(NC(=O)c4ccc(N5CCOCC5)c(C(F)(F)F)c4)c3)cc2-c2ccncc2)cc1Cl	68.2%
COc1ccc(-c2cc(/C=C/C(=O)c3cc(OC)c(OC)c(OC)c3)[nH]n2)cc1OC	27.4%
CC1=C(N2CCOCC2)C(N2CCOCC2)=C(C)C(=O)C1=O	99.2%
Cc1ccc(C)c(C(O)(c2cc(C)ccc2C)C2(O)CCCCC2)c1	99.4%
COc1ccc(-c2nn(-c3cccc(NC(=O)c4ccc5c(c4)OCCO5)c3)cc2-c2ccncc2)cc1Cl	20%
Cc1ncc(-c2ccoc2)c(NC2CCCCCC2)n1	99.6%
O=S(=O)(NCCNc1nccc(-c2c(-c3ccc(F)cc3)nc3sccn23)n1)c1ccc2ccccc2c1	69.2%
COc1ccc2c(c1)nc(N)c1c3cccnc3cn21	-38.1% (active)
O=C(Nc1cccc(-n2cc(-c3ccncc3)c(-c3ccc(O)c(Cl)c3)n2)c1)c1ccc(Cl)c(Cl)c1	48.1%
CCN1CCCC1CNC(=O)c1ncc(-c2ccc(C(F)(F)F)cc2)c(NC2CCCCCC2)n1 (centres undefined)	45.2%
Clc1ccc(-c2cn(-c3ccccc3)c(-c3ccccc3)n2)c(Cl)c1	68.1%
CCCCCCCCCCCCCCCC(=O)OC1[C@@H](OC(=O)CCCCCCCCCCCCCCC)[C@@H](C(=O)N[C@@H](CCCCN)C(=O)OC)O[C@H]1n1cnc2c(=O)[nH]c(NC(=O)C(C)C)nc21 (some centres undefined)	101%
O=c1oc2cc(OS(=O)(=O)c3ccccc3)ccc2c2c1CCCCC2	26%
O=C1Nc2ccccc2C1=NC1CCCCC1	94.3%
O=C(Nc1cccc(-n2cc(-c3ccncc3)c(-c3ccc(O)c(Cl)c3)n2)c1)c1ccc(N2CCOCC2)c(C(F)(F)F)c1	40.9%
O=C(Nc1ccc(OS(=O)(=O)c2ccccc2)cc1)C12CC3CC(CC(C3)C1)C2	32%
O=C(Nc1cccc(-n2cc(-c3ccncc3)c(-c3ccc(O)c(Cl)c3)n2)c1)c1cc(C(F)(F)F)cc(C(F)(F)F)c1	56.4%
CCCC#CCN(CC)CC	104%
Cc1ccc(S(=O)(=O)OCCN(CCOS(=O)(=O)c2ccc(C)cc2)c2c[nH]c(=O)[nH]c2=O)cc1	101%
CCOC(=O)C(NC(=O)C(Cl)Cl)C(O)c1ccccc1 (centres undefined)	91.4%

Tested on: UACC-62 melanoma
Experiment: as above
Conditions: 10 µM

Compound	growth
CCCCCCCNc1nc(C=O)ncc1-c1ccc(C(F)(F)F)cc1	116%
CCCCCCN1CCN(Cc2ccc(N(CC)CC)cc2)C(=O)C1=O	45%
O=C(Nc1cccc(-n2cc(-c3ccncc3)c(-c3ccc(O)c(Cl)c3)n2)c1)Nc1ccc(Cl)c(Cl)c1	-43% (active)
S=C1SCC(c2ccccc2)S1 (centres undefined)	100%
COc1cccc(C(=O)Nc2ccc(CN3CCc4nc5cc(OC)c(OC)cc5cc43)cc2)c1	67.3%
COc1ccc(-c2nn(-c3cccc(NC(=O)c4cc(C(F)(F)F)cc(C(F)(F)F)c4)c3)cc2-c2ccncc2)cc1Cl	73.6%
O=C(Nc1ccccc1)Nc1cccc(-n2cc(-c3ccncc3)c(-c3ccc(O)c(Cl)c3)n2)c1	43.8%
N#CCCN1C/C(=C/c2ccc(Cl)cc2)C(=O)/C(=C/c2ccc(Cl)cc2)C1	-66.1% (active)
COc1ccc(-c2nn(-c3cccc(NC(=O)c4cccc(C(F)(F)F)c4)c3)cc2-c2ccncc2)cc1Cl	38.2%
COc1ccc([N+](=O)[O-])c(C(=O)O)c1	106%
CN(C)CCN=c1nc2c(c(N)n1-c1ccccc1)c(=S)n(-c1ccccc1)c(=S)n2-c1ccccc1	-90.3% (active)
O=C(Nc1cccc(-n2cc(-c3ccncc3)c(-c3ccc(O)c(Cl)c3)n2)c1)c1cccc(C(F)(F)F)c1	37.9%
COc1cccc(NC(=O)c2sc3nc4c(cc3c2N)C(O)CCC4)c1 (centres undefined)	48.9%
O=S(=O)(NCCCNc1nccc(-c2c(-c3ccc(F)cc3)nc3sccn23)n1)c1ccc2ccccc2c1	45%
COc1ccc(-c2nn(-c3cccc(NC(=O)Nc4cccc(C(F)(F)F)c4)c3)cc2-c2ccncc2)cc1Cl	-21.5% (active)
COc1ccc(-c2nn(-c3cccc(NC(=O)c4ccc(Cl)c(Cl)c4)c3)cc2-c2ccncc2)cc1Cl	83.7%
Cc1c(Cl)cccc1NC(=O)c1sc2nc3c(cc2c1N)C(=O)CCC3	34.5%
COc1cc(/C=C/C(=O)c2ccc(Cl)cc2)ccc1OS(=O)(=O)c1ccc(C)cc1	79.4%
O=C(N/N=C/c1cc2ccccc2c2ccccc12)c1cc(O)c(O)c(O)c1	41.5%
COc1ccc(-c2nn(-c3cccc(NC(=O)c4ccc(N5CCOCC5)c(C(F)(F)F)c4)c3)cc2-c2ccncc2)cc1Cl	74.3%

Compound	growth
COc1ccc(-c2cc(/C=C/C(=O)c3cc(OC)c(OC)c(OC)c3)[nH]n2)cc1OC	50.8%
CC1=C(N2CCOCC2)C(N2CCOCC2)=C(C)C(=O)C1=O	109%
Cc1ccc(C)c(C(O)(c2cc(C)ccc2C)C2(O)CCCCC2)c1	89.7%
COc1ccc(-c2nn(-c3cccc(NC(=O)c4ccc5c(c4)OCCO5)c3)cc2-c2ccncc2)cc1Cl	34.1%
Cc1ncc(-c2ccoc2)c(NC2CCCCCC2)n1	104%
O=S(=O)(NCCNc1nccc(-c2c(-c3ccc(F)cc3)nc3sccn23)n1)c1ccc2ccccc2c1	71.7%
COc1ccc2c(c1)nc(N)c1c3cccnc3cn21	16%
O=C(Nc1cccc(-n2cc(-c3ccncc3)c(-c3ccc(O)c(Cl)c3)n2)c1)c1ccc(Cl)c(Cl)c1	51.1%
CCN1CCCC1CNC(=O)c1ncc(-c2ccc(C(F)(F)F)cc2)c(NC2CCCCCC2)n1 (centres undefined)	78.3%
Clc1ccc(-c2cn(-c3ccccc3)c(-c3ccccc3)n2)c(Cl)c1	37%
CCCCCCCCCCCCCCCC(=O)OC1[C@@H](OC(=O)CCCCCCCCCCCCCCC)[C@@H](C(=O)N[C@@H](CCCCN)C(=O)OC)O[C@H]1n1cnc2c(=O)[nH]c(NC(=O)C(C)C)nc21 (some centres undefined)	111%
O=c1oc2cc(OS(=O)(=O)c3ccccc3)ccc2c2c1CCCCC2	57.2%
O=C1Nc2ccccc2C1=NC1CCCCC1	105%
O=C(Nc1cccc(-n2cc(-c3ccncc3)c(-c3ccc(O)c(Cl)c3)n2)c1)c1ccc(N2CCOCC2)c(C(F)(F)F)c1	43.3%
O=C(Nc1ccc(OS(=O)(=O)c2ccccc2)cc1)C12CC3CC(CC(C3)C1)C2	57%
O=C(Nc1cccc(-n2cc(-c3ccncc3)c(-c3ccc(O)c(Cl)c3)n2)c1)c1cc(C(F)(F)F)cc(C(F)(F)F)c1	72.4%
CCCC#CCN(CC)CC	99.1%
Cc1ccc(S(=O)(=O)OCCN(CCOS(=O)(=O)c2ccc(C)cc2)c2c[nH]c(=O)[nH]c2=O)cc1	100%
CCOC(=O)C(NC(=O)C(Cl)Cl)C(O)c1ccccc1 (centres undefined)	94.2%
